# Assay results taken from the supplement of paper PMC10037445.
# Over roughly 2,900 compounds, “IRF Lucia reporter activity, fold change vs agonist alone” has its median near 0.9; the highest 2% begin near 2.8. Many of the other results were omitted from the sample, so the highest values are more common in it than they were.
# How the values were obtained:
# RAW-Dual [1] = assay: IRF Lucia reporter activity, fold change vs agonist alone; cytotoxicity flag (confluency mask): not cytotoxic; higher = enhanced IRF activity
# How it was run: (§1)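 Reporter activity is given as fold change relative to agonist-alone wells. To measure it, 50 nL of library stock was pin-tooled onto RAW-Dual macrophages (50,000 cells/well, DMEM, 384-well plates), a PRR agonist followed 1 h later, and cells stayed at 37 °C, 5% CO2. Twenty hours on, supernatant was assayed for IRF (QuantiLuc luminescence) and NF-κB (QuantiBlue, 620 nm absorbance), and wells under 70% of agonist-control IncuCyte confluency in both mask sets were marked cytotoxic.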
# RAW-Dual [2] = assay: IRF Lucia reporter activity, fold change vs agonist alone; higher = enhanced IRF activity; conditions: agonist: MPLA (TLR4) […]
# How it was run: as §1
# RAW-Dual [3] = assay: IRF Lucia reporter activity, fold change vs agonist alone; cytotoxicity flag (confluency mask): cytotoxic (confluency <70% of control); higher = enhanced IRF activity
# How it was run: as §1
# [4] = agonist: 3'3'-cGAMP (STING) 10 ug/mL
# [5] = library stock concentration (final ~1000-fold dilution): 10 mM, cytotoxicity flag (confluency mask): not cytotoxic
smiles,measurement,setting,value
CC1CCC2C(C)C(OC(=O)CCC(=O)O)OC3OC4(C)CCC1C32OO4 (stereo not drawn) (library stock concentration (final ~1000-fold dilution): 10 mM),IRF Lucia reporter activity,RAW-Dual [1]; [4],0.638
same,IRF Lucia reporter activity,RAW-Dual [1]; agonist: LPS (TLR4) 0.1 ug/mL,0.706
CC1CCC2C(C)C(OC(=O)CCC(=O)O)OC3OC4(C)CCC1C32OO4 (stereo not drawn),IRF Lucia reporter activity,RAW-Dual [2]; [5],0.737
COc1ccc(CCc2nc3cc(-c4c(C)noc4C)ccc3n2CC(C)N2CCOCC2)cc1Cl (stereo not drawn) (library stock concentration (final ~1000-fold dilution): 10 mM),IRF Lucia reporter activity,RAW-Dual [1]; [4],0.452
same,IRF Lucia reporter activity,RAW-Dual [1]; agonist: LPS (TLR4) 0.1 ug/mL,0.421
COc1ccc(CCc2nc3cc(-c4c(C)noc4C)ccc3n2CC(C)N2CCOCC2)cc1Cl (stereo not drawn),IRF Lucia reporter activity,RAW-Dual [2]; [5],0.203
COC1=CC(c2cc3ccccc3[nH]2)=N/C1=C\c1[nH]c(C)cc1C.CS(=O)(=O)O (library stock concentration (final ~1000-fold dilution): 10 mM),IRF Lucia reporter activity,RAW-Dual [1]; [4],0.38
same,IRF Lucia reporter activity,RAW-Dual [1]; agonist: LPS (TLR4) 0.1 ug/mL,3.87
Cc1cc(C)c(/C=C2\C(=O)Nc3ccccc32)[nH]1 (library stock concentration (final ~1000-fold dilution): 10 mM),IRF Lucia reporter activity,RAW-Dual [1]; [4],0.77
same,IRF Lucia reporter activity,RAW-Dual [1]; agonist: LPS (TLR4) 0.1 ug/mL,0.578
Cc1cc(C)c(/C=C2\C(=O)Nc3ccccc32)[nH]1,IRF Lucia reporter activity,RAW-Dual [2]; [5],0.781
COC1=CC(c2cc3ccccc3[nH]2)=N/C1=C\c1[nH]c(C)cc1C.CS(=O)(=O)O,IRF Lucia reporter activity,RAW-Dual [2]; [5],5.45
O=C(c1cc(-c2cc3c(cc2C(=O)N2Cc4ccccc4CC2CN2CCOCC2)OCO3)n2c1CCCC2)N(c1ccccc1)c1ccc(O)cc1 (stereo not drawn) (library stock concentration (final ~1000-fold dilution): 10 mM),IRF Lucia reporter activity,RAW-Dual [1]; [4],0.268
same,IRF Lucia reporter activity,RAW-Dual [1]; agonist: LPS (TLR4) 0.1 ug/mL,0.935
Oc1cc(O)c2c(c1)OC(c1ccc(O)c(O)c1)C(O)[C@H]2c1c(O)cc(O)c2c1OC(c1ccc(O)c(O)c1)C(O)C2 (stereo partly drawn) (library stock concentration (final ~1000-fold dilution): 10 mM),IRF Lucia reporter activity,RAW-Dual [1]; [4],0.867
same,IRF Lucia reporter activity,RAW-Dual [1]; agonist: LPS (TLR4) 0.1 ug/mL,1.27
COc1ncc(-c2cc(-c3ncc(CN4CC(C)OC(C)C4)o3)c3cn[nH]c3c2)cc1NS(C)(=O)=O (stereo not drawn) (library stock concentration (final ~1000-fold dilution): 10 mM),IRF Lucia reporter activity,RAW-Dual [3]; [4],0.865
same,IRF Lucia reporter activity,RAW-Dual [3]; agonist: LPS (TLR4) 0.1 ug/mL,4.5
CC(C)N1CCN(Cc2cnc(-c3cc(-c4cccc5[nH]ccc45)cc4[nH]ncc34)o2)CC1 (library stock concentration (final ~1000-fold dilution): 10 mM),IRF Lucia reporter activity,RAW-Dual [1]; [4],0.609
same,IRF Lucia reporter activity,RAW-Dual [1]; agonist: LPS (TLR4) 0.1 ug/mL,1.42
CN1CCN(C(=O)c2ccc(-c3ccc4c(C=O)c(O)ccc4c3)s2)CC1 (library stock concentration (final ~1000-fold dilution): 10 mM),IRF Lucia reporter activity,RAW-Dual [1]; [4],0.228
same,IRF Lucia reporter activity,RAW-Dual [1]; agonist: LPS (TLR4) 0.1 ug/mL,0.45
Cc1cnc(Nc2ccc(F)cc2Cl)nc1-c1c[nH]c(C(=O)NC(CO)c2cccc(Cl)c2)c1 (stereo not drawn) (library stock concentration (final ~1000-fold dilution): 10 mM),IRF Lucia reporter activity,RAW-Dual [1]; [4],0.474
same,IRF Lucia reporter activity,RAW-Dual [1]; agonist: LPS (TLR4) 0.1 ug/mL,1.16
CN1CCc2c(c3ccccc3n2Cc2ccccc2)C1.CN1CCc2c(c3ccccc3n2Cc2ccccc2)C1.O=S(=O)(O)c1cccc2c(S(=O)(=O)O)cccc12 (library stock concentration (final ~1000-fold dilution): 2 mM),IRF Lucia reporter activity,RAW-Dual [1]; [4],1.04
same,IRF Lucia reporter activity,RAW-Dual [1]; agonist: LPS (TLR4) 0.1 ug/mL,1
CN1CCc2c(c3ccccc3n2Cc2ccc(C(=O)NO)cc2)C1 (library stock concentration (final ~1000-fold dilution): 10 mM),IRF Lucia reporter activity,RAW-Dual [1]; [4],0.943
same,IRF Lucia reporter activity,RAW-Dual [1]; agonist: LPS (TLR4) 0.1 ug/mL,1.19
CN1CCc2c(c3ccccc3n2Cc2ccc(C(=O)NO)cc2)C1.Cl (library stock concentration (final ~1000-fold dilution): 10 mM),IRF Lucia reporter activity,RAW-Dual [1]; [4],1.18
same,IRF Lucia reporter activity,RAW-Dual [1]; agonist: LPS (TLR4) 0.1 ug/mL,4.79
CN1CCc2c(c3ccccc3n2Cc2ccc(C(=O)NO)cc2)C1.Cl,IRF Lucia reporter activity,RAW-Dual [2]; [5],5.65
CN1CCc2c(c3ccccc3n2Cc2ccccc2)C1.CN1CCc2c(c3ccccc3n2Cc2ccccc2)C1.O=S(=O)(O)c1cccc2c(S(=O)(=O)O)cccc12,IRF Lucia reporter activity,"RAW-Dual [2]; library stock concentration (final ~1000-fold dilution): 2 mM, cytotoxicity flag (confluency mask): not cytotoxic",1.25
COc1ccc(CC(=O)Nc2nc3c(s2)CCc2ccccc2-3)cc1OC (library stock concentration (final ~1000-fold dilution): 10 mM),IRF Lucia reporter activity,RAW-Dual [1]; [4],0.989
same,IRF Lucia reporter activity,RAW-Dual [1]; agonist: LPS (TLR4) 0.1 ug/mL,0.961
COc1cccc(C=NCCN=Cc2cccc(OC)c2[O-])c1[O-].[Cl-].[Mn+2],IRF Lucia reporter activity,RAW-Dual [2]; [5],0.946
COc1cccc(C=NCCN=Cc2cccc(OC)c2[O-])c1[O-].[Cl-].[Mn+2] (library stock concentration (final ~1000-fold dilution): 10 mM),IRF Lucia reporter activity,RAW-Dual [1]; [4],1.06
same,IRF Lucia reporter activity,RAW-Dual [1]; agonist: LPS (TLR4) 0.1 ug/mL,0.762
CN1c2ccccc2C(=O)Nc2cnc(Nc3ccc(N4CCC(O)CC4)cc3)nc21 (library stock concentration (final ~1000-fold dilution): 10 mM),IRF Lucia reporter activity,RAW-Dual [1]; [4],0.137
same,IRF Lucia reporter activity,RAW-Dual [1]; agonist: LPS (TLR4) 0.1 ug/mL,0.438
CCOc1cc(N2CCC(O)CC2)ccc1Nc1ncc2c(n1)N(C)c1ccccc1C(=O)N2C (library stock concentration (final ~1000-fold dilution): 10 mM),IRF Lucia reporter activity,RAW-Dual [1]; [4],0.518
same,IRF Lucia reporter activity,RAW-Dual [1]; agonist: LPS (TLR4) 0.1 ug/mL,0.253
CCOc1cc(N2CCC(O)CC2)ccc1Nc1ncc2c(n1)N(C)c1ccccc1C(=O)N2C,IRF Lucia reporter activity,RAW-Dual [2]; [5],0.32
Cc1nc(Nc2cnn(C3CCNCC3)c2)nc2c1N(C)C(=O)c1cc3ccccc3cc1N2C (library stock concentration (final ~1000-fold dilution): 10 mM),IRF Lucia reporter activity,RAW-Dual [3]; [4],1.96
same,IRF Lucia reporter activity,RAW-Dual [3]; agonist: LPS (TLR4) 0.1 ug/mL,3.05
Cc1nc(Nc2cnn(C3CCNCC3)c2)nc2c1N(C)C(=O)c1cc3ccccc3cc1N2C,IRF Lucia reporter activity,"RAW-Dual [2]; library stock concentration (final ~1000-fold dilution): 10 mM, cytotoxicity flag (confluency mask): cytotoxic (confluency <70% of control)",3.71
CC(C)(C)CC1NC(C(=O)NC2CCC(O)CC2)C(c2cccc(Cl)c2F)C12C(=O)Nc1cc(Cl)ccc12 (stereo not drawn) (library stock concentration (final ~1000-fold dilution): 10 mM),IRF Lucia reporter activity,RAW-Dual [3]; [4],0.342
same,IRF Lucia reporter activity,RAW-Dual [3]; agonist: LPS (TLR4) 0.1 ug/mL,3.33
COc1cc(C(=O)O)ccc1NC(=O)C1NC(CC(C)(C)C)C(C#N)(c2ccc(Cl)cc2F)C1c1cccc(Cl)c1F (stereo not drawn),IRF Lucia reporter activity,RAW-Dual [2]; [5],0.67
